# Data: PubChem BioAssay AID1063 (University of Pittsburgh Molecular Library Screening Center, 2008)
# In all, about 200,000 compounds went through this assay and about 18,000 (9%) were called active. What follows is part of a selection rich in actives, with near analogues and random picks from the rest. Unmarked numbers belong to inactive results. Cut-off read from the data, not from the text of the source: active = inhibition above about 50%; inactive = the rest. Where a SMILES comes first, the peptide text is derived from it. The star is where a group is joined. OPac = O=C(CO*)c1ccccc1; Bz = O=C(c1ccccc1)*
# Experiment: antileishmanial activity against promastigotes – primary screen (AID 1063);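 note: promastigotes grown with compound for 44 hours at 28 °C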
# Conditions: Leishmania major promastigotes, resazurin fluorescence viability; at 10 µM; hits give high values
row,Structure (SMILES),inhibition
1,COCCN(C(=S)Nc1ccccc1OC)C1CCN(C(C)C)CC1,-1.11%
2,Cc1cc(Cl)ccc1OCCCC(=O)NCc1ccccn1,5.49%
3,COc1ccc(OCc2cn3c(C)cc(C)nc3n2)cc1,-3.26%
4,O=C(CO/N=C/c1ccc(OC(F)F)cc1)NCc1ccc(F)cc1,6.32%
5,Cc1ccc(NC(=O)CNCc2ccccn2)cc1S(=O)(=O)N(C)C,6.73%
6,COc1ccccc1NC(=O)C1=C(C)Nc2nnnn2C1c1cccc(Br)c1 (configuration not stated),95.7% (active)
7,COc1ccc(-c2[nH]ncc2CN(C)Cc2cc(C)[nH]n2)c(F)c1,-3.28%
8,CCN1CCN(C(=O)CN(C)S(=O)(=O)c2ccc3ccccc3c2)CC1,0.63%
9,Cc1ccc(/C=N/NC(=O)Cn2ccc(C(F)(F)F)n2)o1,-8.92%
10,O=C(Cc1ccc(S(=O)(=O)N2CCOCC2)s1)NCCC(c1ccccc1)c1ccccc1,98.1% (active)
11,Fc1ccc2[nH]c3c(N4CCSCC4)ncnc3c2c1,35.5%
12,O=[N+]([O-])c1ccc2c(c1)C(N1CCOCC1)/C(=C/C1(O)CCCCC1)O2 (configuration not stated),-7.12%
13,COc1ccc(C[C@H]2CN3C(=NC[C@H]3C)N2CCNC(=O)CCC2CCCCC2)cc1,31.8%
14,O=C(NNc1ncnc2c1cnn2-c1ccccc1)c1ccco1,-5.13%
15,COCCNCCOCCOc1cccc(OC)c1,1.86%
16,CCc1nc(C)cn1S(=O)(=O)c1cc(OC)c(C)cc1C,67.1% (active)
17,COc1ccc(Br)cc1/C=N/NC(=O)c1cccc(S(=O)(=O)N2CCOCC2)c1,14.1%
18,Cc1cc([N+](=O)[O-])nn1CCCC(=O)Nc1cccnc1Cl,-6.69%
19,COc1cccc(NC(=O)C(Sc2nnnn2C)c2ccccc2)c1 (configuration not stated),10.5%
20,Clc1ccc(C2=CSC3=Nc4cccc5cccc(c45)N23)cc1,99.4% (active)
21,O=C(CNC(=O)c1ccccc1)NCC(=O)OCC(=O)c1ccccc1 (Bz-Gly-Gly-OPac),-9.69%
22,CCOc1ccc(N2C(=O)CN(c3cccc4ccccc34)C2=S)cc1,-2.38%
23,Cc1c(C2=CCN(S(=O)(=O)c3ccc(Cl)cc3)CC2)c2ccccc2n1C,54.9% (active)
24,CN(CCc1cnn(C)c1)Cc1cn(C)nc1-c1ccccc1F,-3.32%
25,CCN(CC)S(=O)(=O)c1ccc(Cl)c(NC(=O)c2ccncc2)c1,19.7%

row,Structure (SMILES),inhibition
1,[O-][n+]1c2c(nn1-c1ccc(Cl)c(Cl)c1)-c1nonc1CC2,13.6%
2,O=C(NCCN1CCOCC1)c1c(F)c(F)c(F)c(F)c1F,-4.01%
3,CC(NC(=O)COC(=O)c1ccc(Cl)cc1O)c1ccc(F)cc1 (configuration not stated),-6.63%
4,COc1ccc(-c2csc(N3CCN(Cc4ccc5c(c4)OCO5)CC3)n2)cc1,76.3% (active)
5,COc1ccc(CCNC(=O)COC(=O)/C=C/c2cccs2)cc1OC,4.8%
6,O=c1cc(N2CCCCC2)c(-c2ccccc2)nn1Cc1cccc(F)c1,16.7%
7,FC(F)(F)c1cccc(Cc2noc(CN3CCC(N4CCCCC4)CC3)n2)c1,82.7% (active)
8,O=C(CSCc1ccc(Cl)cc1)N1CCCCC1,-3.7%
9,Cc1cc(C)c2c(NC(=O)C3CC3)nn(C)c2n1,-2.35%
10,O=C1c2cccc3c([N+](=O)[O-])ccc(c23)C(=O)N1CC1CCCO1 (configuration not stated),101% (active)
11,CCc1cccc2c(C=C(C#N)C#N)cn(CC(=O)N3CCCCC3)c12,78% (active)
12,S=c1[nH]nc(-c2cccnc2)n1/N=C/C(Cl)=C\c1ccccc1,86% (active)
13,O=C(Cc1ccccc1)Nc1cccc(C(=O)N/N=C/c2ccco2)c1,-0.83%
14,O=C(Nc1ccncc1)c1ccccc1[N+](=O)[O-],11.9%
15,CN(C)CCn1c(=S)[nH]c2ccc(Cl)cc2c1=O,1.3%
16,Cc1cccc(NC(=S)NCCN(C2CCCCC2)C2CCCC2)c1,37.4%
17,Brc1ccc(-c2csc(N/N=C/c3ccc4c(c3)OCO4)n2)cc1,1.9%
18,O=C(COc1ccc(NC(=O)c2ccccc2[N+](=O)[O-])cc1)c1ccc(F)cc1,-3.68%
19,CCCCc1nc(NCCN)c(C#N)c2c1CSC(C)(C)C2,100% (active)
20,CCCn1nc(C(=O)N2CCCc3ccccc32)c2ccccc2c1=O,26.1%
21,O=C(Nc1ccccc1)Nc1ccccc1C(=O)NCc1ccco1,4.53%
22,Nc1c(C(=O)O)cnn1-c1ccccc1,-2.24%
23,CC1CCCC(C)N1/N=C/c1ccccc1OC(F)F (configuration not stated),-3.94%
24,c1nnc2c3c4c(sc3ncn12)CCC4,-5.73%
25,COc1ccc(NC(=O)c2ccccc2CC[N+](=O)[O-])cc1,13.1%

row,Structure (SMILES),inhibition
1,Cc1cc(NC(C)C)n2c(nc3ccccc32)c1C#N,0.11%
2,O=C(NCCc1ccccc1)C1CCC(Cn2c(=O)c3ccccc3n(Cc3cccnc3)c2=O)CC1 (configuration not stated),73.5% (active)
3,COc1cccc(/C=N/NC(=O)c2[nH]nc3c2CCc2ccccc2-3)c1O,98% (active)
4,COc1ccc(CCNC(=O)CN(c2ccccc2)S(C)(=O)=O)cc1,-6.75%
5,COc1ccc(NC(=O)CN(Cc2ccccc2)S(C)(=O)=O)cc1OC,-6.14%
6,CCn1c(SCC(=O)c2ccc3ccccc3c2)nnc1-c1cccs1,-1.02%
7,COc1ccc(C2c3[nH]c4ccccc4c3CCN2CCCn2cccn2)cc1C (configuration not stated),16.8%
8,O=C(c1c(Cl)nc2sccn12)N1CCCc2ccccc21,-2.07%
9,Cc1nn(CCOc2ccc(Br)cc2)c(C)c1[N+](=O)[O-],-0.48%
10,O=C(CSc1nnc2ccc(-c3ccncc3)nn12)N1CCCCC1,20.4%
11,CCN(c1ccccc1)S(=O)(=O)c1ccc(C(=O)Nc2nccs2)cc1,72.2% (active)
12,COC(=O)c1c(NC(C)=O)sc(C(=O)Nc2ccccc2OC)c1C,-6.26%
13,O=C1NCC(=O)N(Cc2ccccc2)/C1=C/c1ccccc1,-0.36%
14,Cc1ccccc1CSCCNC(=O)c1ccc(Cl)c(S(=O)(=O)N2CCOCC2)c1,25.1%
15,O=C(CSc1nnc(C2CC2)n1Cc1ccccc1)Nc1cccnc1Cl,3.75%
16,Cc1cccc(NS(=O)(=O)c2ccc(C)c(C(N)=O)c2)c1,-3.69%
17,O=c1c2c(nc3n1CCCCC3)sc1c(O)cccc12,-1.41%
18,COc1ccc(/C=C/C(=O)OCC(=O)Nc2cccc(Oc3ccccc3)c2)c(OC)c1,-2.55%
19,COc1nc(N=C(N)N)nc2c(C)cccc12,29%
20,CN(C(=O)CSc1nnc(-c2c[nH]c3ccccc23)o1)C1CCS(=O)(=O)C1 (configuration not stated),0.33%
21,CCN(CC)C(=O)C(=O)Nc1cccc(Br)c1,-4.3%
22,COc1cccc2cc(S(=O)(=O)c3ccc(C)cc3)/c(=N/NS(=O)(=O)c3ccc(C)cc3)oc12,-0.64%
23,COC(=O)c1ccc(C2CC(=O)Nc3cc(OC)c(OC)cc32)cc1 (configuration not stated),53.2% (active)
24,Cn1c(-c2ccccc2)c[n+]2c1CCCCC2,0.17%
25,COc1ccc(S(=O)(=O)N2CCC(C(=O)OCC(=O)c3ccccc3)CC2)cc1[N+](=O)[O-],-6.1%

row,Structure (SMILES),inhibition
1,Cc1nn(CC#N)c(=O)n1N(C)c1ncc(C(F)(F)F)cc1Cl,-6.01%
2,CCOC(=O)CSc1nc2c(sc(=S)n2CCc2ccccc2)c(=O)n1Cc1ccco1,50.2% (active)
3,Cc1ccc(S(=O)(=O)Cc2cc(-c3ccc(Cl)cc3)no2)cc1,-0.46%
4,Cn1cc(CCC(=O)N2CCCC(C(=O)c3ccc(C(C)(C)C)cc3)C2)cn1 (configuration not stated),-0.59%
5,NC(=O)N1CCc2ccccc21,-6.03%
6,Cc1ccc(C(=O)OCC(=O)NCc2ccc3c(c2)OCO3)s1,-5.96%
7,CN(C(=O)COc1ccccc1)c1nnc(-c2ccncc2)s1,-4.81%
8,COCCCNC(=S)N1CCCC(c2nc3cc(C)c(C)cc3[nH]2)C1 (configuration not stated),0.93%
9,COC(=O)c1nc(NC(=O)c2ccc(C(C)(C)C)cc2)n[nH]1,-4.46%
10,CCNC(=O)CC1C(=O)N(c2ccc(F)cc2)C(=O)N1CCc1sccc1C (configuration not stated),-7.58%
11,O=C(Cc1cccc2ccccc12)Nc1ccc2oc(-c3ccccc3)nc2c1,40.6%
12,COc1ccc(-c2ccc(CCC(=O)O)n2NC(=O)c2ccc(C(C)(C)C)cc2)cc1,-4.23%
13,CN(Cc1ccccc1)c1nc2c(c(=O)[nH]c(=O)n2C)n1CCSc1nc2ccccc2[nH]1,95% (active)
14,Cc1ccc(-c2noc(CSc3nnnn3-c3ccccc3)n2)cc1,7.86%
15,CCC(C)NC(=O)CCCc1ccccc1 (configuration not stated),13.2%
16,COc1ccc(CN2CN(C3CCCC3)CSC2=S)cc1,5.66%
17,O=C(NCCCN1CCOCC1)c1cc(-c2ccc(Cl)cc2)on1,59.5% (active)
18,COc1ccc(S(=O)(=O)N2CCCCCC2)cc1C(=O)OCC(=O)Nc1cc(C)on1,3.73%
19,Cc1c(CCOC(=O)c2cc([N+](=O)[O-])ccc2Cl)sc[n+]1CCCCS(=O)(=O)[O-],-8.59%
20,CCc1c(SCCC(=O)O)nc2ccccc2c1C,-1.78%
21,CC(C)Cn1c(N2CCN(C(=O)/C=C/c3ccccc3)CC2)nc2ccccc21,5.8%
22,O=C1CC(c2c(F)cccc2Cl)C(n2cncn2)C(O)=C1C1NCCc2ccccc21 (configuration not stated),-6.44%
